Only some compounds are listed: those with a hit (about 5.4% of all), similar ones and a draw of the others.
PP1 inh – blocks human PP1-alpha phosphatase, a PP5 counter-screen. purified PP1alpha, OMFP fluorescence. 320,000 compounds, 0.9% hits. inhibition, % at 6.7 µM. P62136;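 active = inhibition above the mean inhibition of all tested compounds plus 3 SD, computed separately for each screening campaign, cut at about 15% in these data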
Target sequence (P62136 whole entry, looked up): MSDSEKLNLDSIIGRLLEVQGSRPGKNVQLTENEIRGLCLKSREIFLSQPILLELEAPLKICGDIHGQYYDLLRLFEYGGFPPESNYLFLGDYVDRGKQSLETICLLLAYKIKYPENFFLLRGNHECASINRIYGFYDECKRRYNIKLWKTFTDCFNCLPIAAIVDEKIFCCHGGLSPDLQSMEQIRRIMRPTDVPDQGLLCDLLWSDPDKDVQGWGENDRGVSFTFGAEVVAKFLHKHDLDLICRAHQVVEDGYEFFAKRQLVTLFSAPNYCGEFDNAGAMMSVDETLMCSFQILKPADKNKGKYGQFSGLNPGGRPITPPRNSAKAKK
PP5 inh – inhibitors of human protein phosphatase 5 (PP5). 320,000 compounds, 0.18% hits. purified PP5c, OMFP substrate fluorescence. AID 1987. inhibition, % at 6.7 µM. P53041;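 active = inhibition above the campaign's mean inhibition across all tested compounds plus 3 SD, cut at about 9.5% in these data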;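 also: 0% = DMSO only and 100% = 100 µM cantharidin control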
ALR H2O2 inh – blocks human ALR sulfhydryl oxidase activity; purified ALR, DTT oxidation, H2O2 HRP-luminol luminescence; inhibition, % (concentration not given with the values); 290,000 compounds, 3.8% hits; AID 485317;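 active = mean replicate inhibition above about 79%, with every replicate also reaching it, limit read from the data; inconclusive = only one of the two criteria met; inactive = mean below limit and not every replicate reaching it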
Target sequence (P55789 whole entry, looked up): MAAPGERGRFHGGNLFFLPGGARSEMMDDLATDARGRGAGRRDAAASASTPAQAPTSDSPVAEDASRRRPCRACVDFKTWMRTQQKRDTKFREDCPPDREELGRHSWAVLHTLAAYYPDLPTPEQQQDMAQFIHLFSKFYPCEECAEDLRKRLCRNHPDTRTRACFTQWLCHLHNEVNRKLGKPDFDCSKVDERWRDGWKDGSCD
CSC inhib – blocks cancer stem cells | cancer stem cell-like cells viability, luminescence | inhibition, % at 7.5 µM | 300,000 compounds, 1.1% hits; in the data active = inhibition above about 75%; inconclusive = no clear call, values can overlap the other calls; tested in HMLE shEcad cells
Calb FLC – C. albicans growth modulation with fluconazole. C. albicans CaCi-2 (fluconazole-resistant clinical isolate) + fluconazole, Alamar Blue growth, 48 h. growth inhibition, % (test concentration not listed). 300,000 compounds, 0.57% hits. AID 1979;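 active = growth inhibition above about 58% in most replicates, limit read from the data, passing the limit was not always enough; inconclusive = exactly half the replicates above a set limit; inactive = most replicates below a set limit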;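 also: all wells also contain fluconazole at 8 µg/ml as a sub-toxic cotreatment; 0% = median of DMSO wells and 100% = median of geldanamycin control wells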
* marks the source's active call; other numbers are inactive results; ? = inconclusive; / = no result given.

SMILES	PP1 inh	PP5 inh	ALR H2O2 inh	CSC inhib	Calb FLC
O=C1NN(c2ccccc2)C(=O)/C1=C/c1cccs1	3	0	-1	6	-68
CC(C)c1ccc(/C=C(\c2nc3ccccc3[nH]2)S(=O)(=O)c2ccccc2)cc1	4	3	64	46	-2
CN(C)CCOc1ccc(C(C)(C)c2ccccc2)cc1	-1	0	10	146*	-11
CC(=O)c1cccc(NC(=O)CSC(=O)c2ccccc2)c1	-2	1	99*	3	5
CCC(Sc1nc2ccccc2o1)C(=O)Nc1nnc(C)s1 (stereo not drawn)	1	3	61	6	?
COC(C[C@H]1O[C@H]1C(=O)[C@@H](C)OCc1ccccc1)OC	-1	0	16	-15	6
Cc1ccc(S(=O)(=O)Nc2ccc(N(C)C)cc2)cc1	4	3	99*	-8	-5
CC(C)C(=O)Nc1cccc(-c2cnc3ccccc3n2)c1	2	1	-4	-5	29
O=S(=O)(Nc1nccs1)c1ccc(Nc2nnc(-c3ccccc3)c3ccccc23)cc1	17*	5	-3	-8	15
COc1ccc(-c2sc3ccccc3c2C#CCO)cc1	-4	5	-7	68	2
Oc1ccc(-c2nnc(SCc3ccccc3)o2)cc1	-3	1	-11	23	1
N=C1S/C(=C\c2ccc(-c3cccc(Cl)c3)o2)C(=O)N1c1nccs1	10	1	-1	65	-8
CCc1ccccc1OCC(=O)OCC(=O)Nc1cc(C)on1	17*	-1	0	/	/
CCc1cc(C(=O)Nc2nc(-c3ccccn3)cs2)sc1C	16*	3	-5	20	/
CCOC(=O)c1sc(-c2ccc(C(F)(F)F)cc2)nc1O	17*	-1	11	1	6
COc1cccc(/C=N/NC(=O)c2ccc3nc[nH]c3c2)c1	-2	2	93*	-14	-3
O=C(CCN1C(=O)C2C3C=CC(C3)C2C1=O)NCC1CCCO1 (stereo not drawn)	2	1	0	-5	-8
CC(C)Oc1ccc(C(=O)/C=C2/C(=O)Nc3ccccc32)cc1	5	1	/	102*	8
O=C(CC(SCCO)c1ccc2c(c1)OCO2)c1ccco1 (stereo not drawn)	1	-1	97*	1	3
Cc1c(Cl)cccc1NC(=O)CSC(N)=O	-5	0	99*	6	1
CCN(CC)C(=O)Cn1c(=O)n(-c2ccccc2)c(=O)c2c3c(sc21)CCC3	1	0	9	-6	113*
Cc1ccc(-c2nnc(Nc3ccc(O)cc3)c3ccccc23)cc1S(=O)(=O)NCCO	/	/	97*	-5	5
COc1ccc(C2NC(=O)CS2)cc1OC (stereo not drawn)	0	-2	98*	7	-26
COc1ccc(CCC(=O)N2CCCC(Nc3ccc(C)c(C)c3)C2)cc1OC (stereo not drawn)	-5	-1	99*	17	16
NC(=O)NC(=O)COC(=O)CCCSc1nc2ccccc2s1	-1	-1	-4	-1	5
SMILES	PP1 inh	PP5 inh	ALR H2O2 inh	CSC inhib	Calb FLC
CCOC(=O)CSc1ncc(OC)c(Sc2ccc(OC)cc2)n1	0	3	-1	5	10
CCC(=O)NNc1nc2c(C)cc(C)cc2s1	0	-1	1	-2	-18
Cc1ccc(-n2c(-c3ccc(Cl)cc3)n[nH]c2=S)c(C)c1	2	0	87*	-12	41
Cc1ccccc1-c1nc(CS(=O)CC(=O)NCc2ccccn2)c(C)o1 (stereo not drawn)	0	0	98*	-3	-4
CC(=O)c1nn(-c2ccc(Cl)cc2)cc1C(=O)c1ccccc1	0	1	0	2	-3
O=C(NCc1ccc2c(c1)OCO2)c1ccc(S(=O)(=O)C(F)F)cc1	6	1	/	-3	2
O=C(NCc1ccccc1)C1=C[C@H](C2CCCCC2)C[C@H](OCc2ccc(CO)cc2)O1	1	3	-10	34	12
Cc1sc2nc(CSCC(=O)NC(C)(C)C)[nH]c(=O)c2c1C	-4	2	99*	-1	-14
Cc1ccc(-c2nnc(-c3ccc4c(c3)OCO4)o2)cc1	1	0	-1	3	/
O=C(O)c1cc(N/N=C/C=C/c2ccccc2)ccc1Cl	5	3	99*	/	24
CCOC(=O)c1c2ccc(OCC(=O)N/N=C/c3ccc(C)cc3)cc2n2ccccc12	-2	0	-50	114*	31
O=C1CC(c2ccccc2)CN1C(=O)c1cncc(Br)c1 (stereo not drawn)	-5	3	/	-8	3
O=S(=O)(N1CCOCC1)N1CCN(c2ccc(F)cc2)CC1	-7	-2	26	1	3
COc1cccc(C2c3[nH]c4ccccc4c3C[C@H]3C(=O)N(C)CC(=O)N23)c1 (stereo partly drawn)	2	1	98*	-14	5
CC1N(C)c2cc(NC(=O)c3ccco3)c(P(=O)(Nc3ccc([N+](=O)[O-])cc3)N3CCOCC3)cc2C1(C)C (stereo not drawn)	0	0	-34	6	50
CC(C)c1ccc(NC2CCCN(C(=O)CCN3CCCC3=O)C2)cc1 (stereo not drawn)	-1	1	78*	-6	-3
CC(C)(C)C(=O)NC(=S)Nc1ccccc1N1CCCC1	0	4	98*	-3	12
Cc1cc(C)n2c(-c3ccccc3Cl)nnc2n1	-2	-3	5	-5	12
COC(=O)c1cccc(NC(=O)NC(=O)c2ccccc2Cl)c1	3	2	/	7	-26
CC(/C=C/c1ccco1)=N\NC(=O)CNc1ccc2ccccc2c1	2	2	-17	2	116*
Cc1nnc(SCC(=O)c2ccc([N+](=O)[O-])cc2)s1	1	-1	-15	4	-5
CC(=O)N1CCC(c2c[nH]c3ccccc23)CC1	-4	-1	96*	-16	7
Nc1cc(Nc2ccc(Br)cc2)nc(N)n1	0	-1	46	8	1
Brc1ccc2ncnc(NCc3ccco3)c2c1	3	4	4	3	8
COc1ccc(S(=O)(=O)CCC(=O)N2CCN(c3ccc([N+](=O)[O-])cc3)CC2)cc1	1	-1	3	-20	-1
O=C(O)CSC1CC(=O)N(c2cccc(Cl)c2)C1=O (stereo not drawn)	-2	0	16	-10	15
CC(=O)NS(=O)(=O)c1ccc(NC(=O)/C=C/c2cn(-c3ccccc3)nc2-c2ccccc2)cc1	14	4	98*	1	-3
Nc1nc(SCC(=O)c2cc3ccccc3o2)n[nH]1	-2	-2	98*	-15	-10

From PubChem
